From PubChem BioAssay AID1159580 (chemical genetic matrix, 2015)
“And” between values parts separate entries of the source, which are not always exact repeats. Equal entries are not always repeated. The campaign covered roughly 5,500 compounds. About 2,000 (36%) were called active. Another 18% or so got no clear call; they are omitted. Cut-off read from the data, not from the text of the source: active = normalized growth mostly below about 0.91 (no sharp cut-off); inconclusive = no clear call, values can overlap the other calls; inactive = mostly above about 0.92. The list shows a part of the results.

Assay: chemical genetic growth profiling, strain panel (AID 1159580);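 note: tested at 20 µM; growth read once vehicle control cultures reached saturation at 30 °C; 1 = growth at the plate median or of vehicle wells; lower values mean less growth of the strain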
Conditions: growth OD
[1] = S. cerevisiae deletion strains, locus YAL013W, strain DEP1, hits give low values
[2] = S. cerevisiae deletion strains, locus YBR229C, strain ROT2, hits give low values
[3] = S. cerevisiae deletion strains, locus YDL101C, strain DUN1, hits give low values
[4] = S. cerevisiae deletion strains, locus YDL134C, strain PPH21, hits give low values
[5] = S. cerevisiae deletion strains, locus YDR150W, strain NUM1, hits give low values
[6] = S. cerevisiae deletion strains, locus YEL061C, strain CIN8, hits give low values
[7] = S. cerevisiae deletion strains, locus YGR078C, strain PAC10, hits give low values
[8] = S. cerevisiae deletion strains, locus YHR030C, strain SLT2, hits give low values
[9] = S. cerevisiae deletion strains, locus YJR043C, strain POL32, hits give low values
[10] = S. cerevisiae deletion strains, locus YJR075W, strain HOC1, hits give low values
[11] = S. cerevisiae deletion strains, locus YKL190W, strain CNB1, hits give low values
[12] = S. cerevisiae deletion strains, locus YLR039C, strain RIC1, hits give low values
[13] = S. cerevisiae deletion strains, locus YLR262C, strain YPT6, hits give low values
[14] = S. cerevisiae deletion strains, locus YMR263W, strain SAP30, hits give low values
[15] = S. cerevisiae deletion strains, locus YMR307W, strain GAS1, hits give low values
[16] = S. cerevisiae deletion strains, locus YNL153C, strain GIM3, hits give low values
[17] = S. cerevisiae deletion strains, locus YNL322C, strain KRE1, hits give low values
[18] = S. cerevisiae deletion strains, locus YOL006C, strain TOP1, hits give low values
[19] = S. cerevisiae deletion strains, locus YPL055C, strain LGE1, hits give low values
[20] = S. cerevisiae deletion strains, locus YPL241C, strain CIN2, hits give low values

Measured: normalized growth

COC(=O)c1cc(OC)c(OC)cc1NC(=O)Nc1cc(Cl)cc(Cl)c1
inactive: [1] 0.991 | [2] 0.998 | [3] 1.02 | [4] 0.979 | [5] 0.916 | [6] 1.02 | [7] 1.01 | [8] 0.868 | S. cerevisiae deletion strains, locus YHR087W, strain rtc3, hits give low values 1.02 | S. cerevisiae deletion strains, locus YJL187C, strain SWE1, hits give low values 1.03 | [9] 0.959 | [10] 0.982 | [11] 1.01 | [12] 1.01 | S. cerevisiae deletion strains, locus YLR058C, strain SHM2 (second series), hits give low values 1.01 | S. cerevisiae deletion strains, locus YLR085C, strain ARP6, hits give low values 0.973 | [13] 0.972 | S. cerevisiae deletion strains, locus YML094W, strain GIM5, hits give low values 0.998 | S. cerevisiae deletion strains, locus YMR219W, strain ESC1, hits give low values 1.02 | [14] 0.978 | [15] 1.05 | [16] 1.02 | S. cerevisiae deletion strains, locus YNL298W, strain CLA4 (second series), hits give low values 0.969 | [17] 1.02 | S. cerevisiae deletion strains, locus YNR030W, strain Alg12, hits give low values 0.978 | [18] 1.05 | [19] 1.08 | [20] 0.998 | S. cerevisiae deletion strains, locus YPR135W, strain CTF4, hits give low values 0.926

CC(C)OC(=O)Nc1cccc(Cl)c1
inactive: [1] 0.988 | [2] 0.979 | S. cerevisiae deletion strains, locus YCL029C, strain bik1, hits give low values 0.991 | S. cerevisiae deletion strains, locus YDL035C, strain GPR1, hits give low values 0.966 | S. cerevisiae deletion strains, locus YDL074C, strain BRE1, hits give low values 0.899 | [3] 0.986 | [4] 0.973 | S. cerevisiae deletion strains, locus YDL185W, strain tfp1, hits give low values 0.997 | S. cerevisiae deletion strains, locus YDL192W, strain arf1, hits give low values 0.995 | S. cerevisiae deletion strains, locus YDR101C, strain arx1, hits give low values 0.984 | [5] 0.992 | S. cerevisiae deletion strains, locus YDR162C, strain NBP2, hits give low values 0.979 | S. cerevisiae deletion strains, locus YDR318W, strain mcm21, hits give low values 0.978 | S. cerevisiae deletion strains, locus YDR388W, hits give low values 0.989 | S. cerevisiae deletion strains, locus YDR502C, strain sam2, hits give low values 0.973 | [6] 0.992 | S. cerevisiae deletion strains, locus YER110C, hits give low values 0.986 | S. cerevisiae deletion strains, locus YER155C, strain BEM2, hits give low values 0.987 | S. cerevisiae deletion strains, locus YER167W, strain BCK2, hits give low values 0.949 | S. cerevisiae deletion strains, locus YGL078C, strain dbp3, hits give low values 0.997 | S. cerevisiae deletion strains, locus YGL086W, strain mad1, hits give low values 0.995 | S. cerevisiae deletion strains, locus YGL248W, strain PDE1, hits give low values 0.962 | [7] 0.955 | S. cerevisiae deletion strains, locus YGR135W, strain pre9, hits give low values 0.969 | S. cerevisiae deletion strains, locus YGR229C, strain SMI1, hits give low values 0.941 | [8] 0.983 and 1.01 | S. cerevisiae deletion strains, locus YHR079C, strain IRE1 (second series), hits give low values 0.973 | S. cerevisiae deletion strains, locus YHR079C, strain IRE1, hits give low values 0.975 | S. cerevisiae deletion strains, locus YHR094C, strain hxt1, hits give low values 0.988 | S. cerevisiae deletion strains, locus YHR129C, strain ARP1, hits give low values 0.993 | S. cerevisiae deletion strains, locus YHR200W, strain rpn10, hits give low values 0.985 | S. cerevisiae deletion strains, locus YIL066C, strain RNR3, hits give low values 0.905 | S. cerevisiae deletion strains, locus YIL073C, strain SPO22, hits give low values 0.895 | S. cerevisiae deletion strains, locus YIL125W, strain kgd1, hits give low values 0.992 | S. cerevisiae deletion strains, locus YIR030C, strain dcg1, hits give low values 0.981 | S. cerevisiae deletion strains, locus YJL095W, strain BCK1, hits give low values 0.976 and 1 | S. cerevisiae deletion strains, locus YJL134W, strain LCB3, hits give low values 1.01 | S. cerevisiae deletion strains, locus YJL168C, strain set2, hits give low values 0.987 | S. cerevisiae deletion strains, locus YJL187C, strain SWE1 (second series), hits give low values 0.99 | [9] 1.07 | S. cerevisiae deletion strains, locus YJR066W, strain TOR1, hits give low values 0.937 | [10] 0.994 | S. cerevisiae deletion strains, locus YKL009W, strain mrt4, hits give low values 0.954 | S. cerevisiae deletion strains, locus YKL068W, hits give low values 0.997 | S. cerevisiae deletion strains, locus YKL085W, strain MDH1 (second series), hits give low values 0.991 | S. cerevisiae deletion strains, locus YKL085W, strain MDH1, hits give low values 0.991 | [11] 0.98 | S. cerevisiae deletion strains, locus YKR001C, strain vps1, hits give low values 0.958 | [12] 0.951 | S. cerevisiae deletion strains, locus YLR058C, strain SHM2, hits give low values 0.987 | S. cerevisiae deletion strains, locus YLR102C, strain apc9, hits give low values 0.987 | S. cerevisiae deletion strains, locus YLR113W, strain HOG1, hits give low values 0.87 | [13] 0.888 | S. cerevisiae deletion strains, locus YLR268W, strain sec22, hits give low values 0.99 | S. cerevisiae deletion strains, locus YLR330W, strain CHS5, hits give low values 0.995 | S. cerevisiae deletion strains, locus YLR342W, strain FKS1 (second series), hits give low values 0.944 | S. cerevisiae deletion strains, locus YLR371W, strain rom2, hits give low values 0.974 | S. cerevisiae deletion strains, locus YML016C, strain PPZ1, hits give low values 0.993 | S. cerevisiae deletion strains, locus YML032C, strain rad52, hits give low values 0.936 | S. cerevisiae deletion strains, locus YML124C, strain tub3, hits give low values 0.985 | S. cerevisiae deletion strains, locus YMR078C, strain ctf18, hits give low values 0.935 | S. cerevisiae deletion strains, locus YMR223W, strain ubp8, hits give low values 0.959 | [14] 0.988 | [15] 0.891 | S. cerevisiae deletion strains, locus YNL128W, strain TEP1, hits give low values 1.01 | [16] 0.999 | S. cerevisiae deletion strains, locus YNL183C, strain NPR1, hits give low values 0.94 | S. cerevisiae deletion strains, locus YNL233W, strain BNI4, hits give low values 1 | S. cerevisiae deletion strains, locus YNL250W, strain rad50, hits give low values 0.955 | S. cerevisiae deletion strains, locus YNL271C, strain bni1, hits give low values 0.976 | S. cerevisiae deletion strains, locus YNL298W, strain CLA4, hits give low values 0.998 | [17] 1 | S. cerevisiae deletion strains, locus YNR052C, strain pop2, hits give low values 0.985 | [18] 0.712 | S. cerevisiae deletion strains, locus YOL012C, strain htz1 0.915 | S. cerevisiae deletion strains, locus YOL147C, strain pex11, hits give low values 0.98 | S. cerevisiae deletion strains, locus YOR061W, strain CKA2, hits give low values 0.992 | S. cerevisiae deletion strains, locus YOR069W, strain VPS5, hits give low values 0.996 | S. cerevisiae deletion strains, locus YOR136W, strain idh2, hits give low values 0.977 | S. cerevisiae deletion strains, locus YOR144C, strain elg1, hits give low values 0.987 | S. cerevisiae deletion strains, locus YOR184W, strain ser1, hits give low values 0.906 | S. cerevisiae deletion strains, locus YOR231W, strain MKK1, hits give low values 0.985 | S. cerevisiae deletion strains, locus YOR316C, strain cot1, hits give low values 0.995 | [19] 0.955 | [20] 0.994 | S. cerevisiae deletion strains, locus YPL256C, strain CLN2, hits give low values 0.992 | S. cerevisiae deletion strains, locus YPR119W, strain clb2, hits give low values 0.986 | S. cerevisiae deletion strains, locus YPR141C, strain kar3, hits give low values 0.995 | S. cerevisiae deletion strains, locus YPR163C, strain tif3, hits give low values 0.983 | S. cerevisiae deletion strains, locus YPR167C, strain met16, hits give low values 0.986 | S. cerevisiae deletion strains, strain wtn01, hits give low values 0.976 | S. cerevisiae strains, strain wild type, hits give low values 0.997
active: S. cerevisiae deletion strains, locus YBR021W, strain FUR4, hits give low values 0.821 | S. cerevisiae deletion strains, locus YGR252W, strain gcn5, hits give low values 0.752 | S. cerevisiae deletion strains, locus YLR418C, strain cdc73, hits give low values 0.828 | S. cerevisiae deletion strains, locus YNL067W, strain RPL9B, hits give low values 0.301 | S. cerevisiae deletion strains, locus YNL307C, strain MCK1, hits give low values 0.863
